Source: PubChem BioAssay (Tox21)
Inconclusive results are not listed. The source made the active and inactive calls. Unless noted, calls follow the shape of the dose curve; as a rule, active = well fitted curve in the direction sought with a large enough effect in the repeat runs; inconclusive = weak or mixed curves; inactive = no such curve, though single readings can be large; an effect the other way counts as inactive or inconclusive.

How the values were obtained:
[1] = qHTS assay to identify small molecule antagonists of the estrogen receptor beta (ER-beta) signaling pathway - cell viability counter screen (AID 1259382);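 also: HEK293T cells carrying ER-beta-UAS-bla reporter stimulated with estradiol; series mostly up to about 92 µM; nearly all actives have a fitted effect of over 55% in size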
How it was run: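 HEK293T ER-beta-UAS-bla, 2% charcoal-stripped FBS; compounds + 1nM E2 16 hr 37C; CellTiter-Glo luminescence, 30 min RT.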

[2] = biological target: Estrogen receptor (Homo sapiens) (UniProt P03372); experiment: qHTS assay to identify small molecule agonists of the estrogen receptor alpha (ER-alpha) signaling pathway in the presence of an antagonist (AID 1259383; calls by dose curve; also: top concentration of the series differs between compounds; nearly all actives have a fitted effect of over 15% in size)
Estrogen receptor (Homo sapiens), sequence (P03372 whole entry, looked up): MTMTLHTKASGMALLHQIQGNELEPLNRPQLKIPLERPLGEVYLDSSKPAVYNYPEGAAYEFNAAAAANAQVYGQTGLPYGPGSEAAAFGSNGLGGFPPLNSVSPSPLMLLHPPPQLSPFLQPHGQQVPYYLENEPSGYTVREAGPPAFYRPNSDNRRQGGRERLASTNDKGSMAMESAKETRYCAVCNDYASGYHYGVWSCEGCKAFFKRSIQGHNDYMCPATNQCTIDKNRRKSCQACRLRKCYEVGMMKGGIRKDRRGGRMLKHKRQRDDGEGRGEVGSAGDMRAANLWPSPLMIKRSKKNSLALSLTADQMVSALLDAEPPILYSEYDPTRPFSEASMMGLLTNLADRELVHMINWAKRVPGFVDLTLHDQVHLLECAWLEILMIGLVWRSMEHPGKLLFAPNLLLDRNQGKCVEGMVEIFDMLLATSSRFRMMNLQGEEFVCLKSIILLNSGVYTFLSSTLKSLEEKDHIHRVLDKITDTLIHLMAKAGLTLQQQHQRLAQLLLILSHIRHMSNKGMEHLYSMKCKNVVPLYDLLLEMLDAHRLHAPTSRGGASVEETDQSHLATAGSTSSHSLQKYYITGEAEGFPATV
How it was run: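 ER-alpha agonism measured under antagonist challenge: 10.0nM ICI-182,780 (final) plus compound, 15 concentrations, 22hr, VM7Luc4E2 ERE-luciferase cells. Read by luminescence.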

[3] = qHTS assay to identify small molecule agonists of the estrogen receptor alpha (ER-alpha) signaling pathway in the presence of an antagonist - cell viability counter screen (AID 1259386);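 also: series mostly up to about 92 µM; cells exposed to compounds for 22 h at 37 °C before the viability read; nearly all actives have a fitted effect of over 30% in size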
How it was run: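 Steps: 5-day stripped-FBS culture; seed and incubate 24hr; add ICI-182,780 (10.0nM final); pin 15-point compound titration; incubate 22hr at 37C; add CellTiter-Fluor at 21hr; read fluorescence.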

[4] = biological target: Progesterone receptor (Homo sapiens) (UniProt P06401); experiment: qHTS assay to identify small molecule agonists of the progesterone receptor (PR) signaling pathway (AID 1346784; calls by dose curve; also: nearly all actives have a fitted effect of over 30% in size)
Progesterone receptor (Homo sapiens), sequence (P06401 whole entry, looked up): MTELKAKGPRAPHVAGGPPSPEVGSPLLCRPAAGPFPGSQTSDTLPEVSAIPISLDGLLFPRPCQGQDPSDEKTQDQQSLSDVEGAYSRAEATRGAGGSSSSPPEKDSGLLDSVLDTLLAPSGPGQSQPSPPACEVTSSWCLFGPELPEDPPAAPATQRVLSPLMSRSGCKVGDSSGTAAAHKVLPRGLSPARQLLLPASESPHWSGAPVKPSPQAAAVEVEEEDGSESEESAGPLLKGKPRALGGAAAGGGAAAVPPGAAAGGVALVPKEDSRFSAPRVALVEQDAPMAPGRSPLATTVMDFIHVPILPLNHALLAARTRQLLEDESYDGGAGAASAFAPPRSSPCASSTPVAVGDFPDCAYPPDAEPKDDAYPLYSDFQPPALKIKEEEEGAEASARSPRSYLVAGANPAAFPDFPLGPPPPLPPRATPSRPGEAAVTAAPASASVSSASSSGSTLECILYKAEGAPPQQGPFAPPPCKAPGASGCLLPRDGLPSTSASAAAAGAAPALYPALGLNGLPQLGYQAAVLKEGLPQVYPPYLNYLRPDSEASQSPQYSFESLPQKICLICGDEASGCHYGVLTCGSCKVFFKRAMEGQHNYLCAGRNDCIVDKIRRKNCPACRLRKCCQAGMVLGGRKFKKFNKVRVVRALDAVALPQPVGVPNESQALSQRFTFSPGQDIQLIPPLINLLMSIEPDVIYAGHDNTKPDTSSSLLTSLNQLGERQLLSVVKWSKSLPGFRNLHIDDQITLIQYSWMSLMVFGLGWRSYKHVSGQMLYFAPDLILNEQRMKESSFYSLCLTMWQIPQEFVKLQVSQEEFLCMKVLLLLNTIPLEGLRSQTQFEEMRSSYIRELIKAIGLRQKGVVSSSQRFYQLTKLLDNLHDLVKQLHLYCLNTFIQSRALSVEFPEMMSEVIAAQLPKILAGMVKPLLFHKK
How it was run: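 Compounds were tested for PR agonism in HEK 293T cells bearing a beta-lactamase gene under UAS control. Treatment lasted 16 hr at 37C; signal came from fluorescence of a FRET substrate.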

[5] = biological target: Progesterone receptor (Homo sapiens) (UniProt P06401); experiment: qHTS assay to identify small molecule antagonists of the progesterone receptor (PR) signaling pathway (AID 1346795; active = well fitted inhibition curve with a large enough effect in the signal ratio in the repeat runs, not every such curve was filed as active; the % refers to the signal ratio)
How it was run: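 In HEK293T cells bearing the PR-UAS-bla reporter, compound effects on promegestone-driven (1 nM) beta-lactamase expression are assessed after 16 hr using a fluorescent FRET substrate incubated 2 hr at room temperature.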

[6] = qHTS assay to identify small molecule antagonists of the progesterone receptor (PR) signaling pathway - cell viability counter screen (AID 1346798); also: series mostly up to about 92 µM; nearly all actives have a fitted effect of over 50% in size
How it was run: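 Following a 4 hr attachment, PR-UAS-bla HEK293T cells in charcoal-stripped FBS medium were exposed to compounds with R5020 for 16 hr; CellTiter-Glo was added and luminescence read after 30 min at room temperature.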

[7] = qHTS assay to identify small molecule agonists of the progesterone receptor (PR) signaling pathway - cell viability counter screen (AID 1346799; calls by dose curve; also: nearly all actives have a fitted effect of over 45% in size)
How it was run: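 Here, 3,000 PR-UAS-bla HEK293T cells per well were treated with compounds for 16 hr after a 6 hr preincubation at 37C and 5% CO2; cell viability is the CellTiter-Glo luminescence signal.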

[8] = qHTS assay to identify small molecule antagonists of the TGF-beta/Smad signaling pathway - cell viability counter screen (AID 1346824); also: nearly all actives have a fitted effect of over 50% in size
How it was run: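 SBE-bla HEK 293T cells were plated overnight at 37 C, then given compounds in DMSO plus TGF-beta1 (added as 0.25 ng/mL solution) for 5 hr. After the bla read, CellTiter-Glo was added to the same wells and luminescence read after 30 min at room temperature.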

[9] = qHTS assay to identify small molecule agonists of the TGF-beta/Smad signaling pathway (AID 1346859; active = well fitted activation curve with a large enough effect in the signal ratio in the repeat runs, not every such curve was filed as active; the % refers to the signal ratio; also: series mostly up to about 77 µM)
How it was run: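 Each well held 4,000 SBE-bla HEK 293T cells incubated overnight before compound addition; 5 hr later the cleavable FRET substrate went on for 2 hr at room temperature, and fluorescence was read at two emissions.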

[10] = Human pregnane X receptor (PXR) small molecule agonists, qHTS cell viability counter screen (AID 1346977); also: nearly all actives have a fitted effect of over 50% in size
How it was run: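 Tox21 qHTS format; PXR-Luc HepG2, 2,000/well, charcoal-stripped FBS 5%. Cpd exposure 24hr. Read: CellTiter-Fluor fluorescence, multiplexed with luciferase.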

[11] = Caspase-3/7 induction in HepG2 cells by small molecules, qHTS assay (AID 1346978); also: nearly all actives have a fitted effect of over 15% in size
How it was run: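 Wild-type HepG2 cells (2,000/well) were settled 5 h at 37 C, 5% CO2, then exposed to compounds in DMSO for 17 h. Caspase-3/7 activity was read by luminescence 30 min after adding Caspase-Glo 3/7 reagent at room temperature.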

[12] = Caspase-3/7 induction in CHO-K1 cells by small molecules, qHTS cell viability counter screen (AID 1346979); also: nearly all actives have a fitted effect of over 35% in size
How it was run: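 CellTiter-Fluor viability check, qHTS format: wild-type CHO-K1, 16hr compound treatment, 1hr reagent incubation, fluorescence read.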

[13] = Caspase-3/7 induction in CHO-K1 cells by small molecules, qHTS assay (AID 1346980); also: nearly all actives have a fitted effect of over 15% in size
How it was run: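 Wild-type cells were seeded at 1,500 per well and settled 5 hr at 37 C, 5% CO2, then exposed to DMSO-dissolved compounds for 17 hr. Caspase-Glo 3/7 reagent was added, and luminescence was read after 30min at room temperature.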

[14] = Caspase-3/7 induction in HepG2 cells by small molecules, qHTS cell viability counter screen (AID 1346981); also: series mostly up to about 92 µM; nearly all actives have a fitted effect of over 30% in size
How it was run: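 The parent HepG2 line is plated at 2,000 cells per well and rested 5 hr before compound pinning from DMSO stocks. Following a 16-hr treatment at 37 C, a fluorogenic live-cell substrate (CellTiter-Fluor) reports viability after 1 hr.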

[15] = biological target: Nuclear receptor subfamily 1 group I member 2 (Homo sapiens) (UniProt O75469); experiment: Human pregnane X receptor (PXR) small molecule agonists, qHTS assay (AID 1346982); also: nearly all actives have a fitted effect of over 35% in size
Nuclear receptor subfamily 1 group I member 2 (Homo sapiens), sequence (O75469 whole entry, looked up): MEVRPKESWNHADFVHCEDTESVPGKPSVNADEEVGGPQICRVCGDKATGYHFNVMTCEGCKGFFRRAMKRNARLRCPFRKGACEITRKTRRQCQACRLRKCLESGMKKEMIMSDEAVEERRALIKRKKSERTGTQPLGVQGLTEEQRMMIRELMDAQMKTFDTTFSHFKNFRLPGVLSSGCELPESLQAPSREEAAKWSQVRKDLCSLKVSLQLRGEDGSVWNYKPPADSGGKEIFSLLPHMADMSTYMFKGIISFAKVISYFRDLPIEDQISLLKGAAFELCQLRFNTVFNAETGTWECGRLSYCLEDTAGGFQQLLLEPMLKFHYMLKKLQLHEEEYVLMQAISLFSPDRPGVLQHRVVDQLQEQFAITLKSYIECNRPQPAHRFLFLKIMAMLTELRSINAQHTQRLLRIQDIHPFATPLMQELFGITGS
How it was run: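 After plating in 5% charcoal-stripped FBS and a 5 hr rest, PXR-Luc HepG2 cells received compounds in DMSO. Following 24 hr at 37 C, ONE-Glo was added and light output read.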

[16] = qHTS assay to identify small molecule agonists or antagonists of the thyroid stimulating hormone receptor (TSHR) signaling pathway - wild type cell line counter screen (AID 1259384; calls by dose curve)
How it was run: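 Wild-type HEK293 cells were plated 18 h at 37 C/5% CO2, pin-dosed with compound plus Ro20-1724 medium, held 30 min at room temperature, then given cAMP-d2 and anti-cAMP-cryptate; fluorescence was read after 1 h. Fifteen concentrations, triplicate.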

[17] = biological target: Thyrotropin receptor (Homo sapiens) (UniProt P16473); experiment: qHTS assay to identify small molecule antagonists of the thyroid stimulating hormone receptor (TSHR) signaling pathway (AID 1259385; calls by dose curve; also: nearly all actives have a fitted effect of over 20% in size)
Thyrotropin receptor (Homo sapiens), sequence (P16473 whole entry, looked up): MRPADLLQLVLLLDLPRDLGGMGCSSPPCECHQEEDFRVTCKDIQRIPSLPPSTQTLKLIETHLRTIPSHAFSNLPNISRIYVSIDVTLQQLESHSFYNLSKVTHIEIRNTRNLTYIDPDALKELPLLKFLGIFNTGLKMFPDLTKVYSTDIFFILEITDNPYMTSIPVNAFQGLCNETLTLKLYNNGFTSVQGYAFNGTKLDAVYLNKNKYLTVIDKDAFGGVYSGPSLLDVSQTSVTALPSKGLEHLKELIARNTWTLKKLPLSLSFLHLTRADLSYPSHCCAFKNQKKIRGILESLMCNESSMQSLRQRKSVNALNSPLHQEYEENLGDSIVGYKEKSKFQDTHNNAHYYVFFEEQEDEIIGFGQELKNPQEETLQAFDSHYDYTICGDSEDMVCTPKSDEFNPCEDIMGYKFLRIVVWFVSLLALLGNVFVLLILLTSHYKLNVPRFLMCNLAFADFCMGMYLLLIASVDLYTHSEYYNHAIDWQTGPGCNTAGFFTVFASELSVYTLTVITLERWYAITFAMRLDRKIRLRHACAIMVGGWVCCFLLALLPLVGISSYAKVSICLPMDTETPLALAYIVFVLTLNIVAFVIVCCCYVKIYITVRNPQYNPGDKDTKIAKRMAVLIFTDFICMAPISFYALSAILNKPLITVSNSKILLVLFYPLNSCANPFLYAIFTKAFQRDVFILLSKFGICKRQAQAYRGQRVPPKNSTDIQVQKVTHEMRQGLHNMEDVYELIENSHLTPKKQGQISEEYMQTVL
How it was run: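 TSHR-HEK293 cells were plated and held 18 h at 37C/5% CO2, then given compound plus Ro20-1724 and stimulated with TSH at 1.5 ng/mL final. After 30 min at room temperature, cAMP was detected with cAMP-d2/anti-cAMP-cryptate (1 h) by fluorescence.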

[18] = qHTS assay to identify small molecule agonists of the TGF-beta/Smad signaling pathway - cell viability counter screen (AID 1346829); also: top concentration of the series differs between compounds; nearly all actives have a fitted effect of over 45% in size
How it was run: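 Tox21 qHTS format: SBE-bla HEK 293T cells treated with DMSO-dissolved compounds for 5 hr; CellTiter-Glo luminescence after 30 min at room temperature.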

[19] = biological target: Thyrotropin-releasing hormone receptor (Homo sapiens) (UniProt P34981); experiment: qHTS assay to identify small molecule antagonists of the thyrotropin-releasing hormone receptor (TRHR) signaling pathway (AID 1346877; active = well fitted inhibition curve with a large enough effect in the repeat runs, not every such curve was filed as active; also: series mostly up to about 51 µM)
Thyrotropin-releasing hormone receptor (Homo sapiens), sequence (P34981 whole entry, looked up): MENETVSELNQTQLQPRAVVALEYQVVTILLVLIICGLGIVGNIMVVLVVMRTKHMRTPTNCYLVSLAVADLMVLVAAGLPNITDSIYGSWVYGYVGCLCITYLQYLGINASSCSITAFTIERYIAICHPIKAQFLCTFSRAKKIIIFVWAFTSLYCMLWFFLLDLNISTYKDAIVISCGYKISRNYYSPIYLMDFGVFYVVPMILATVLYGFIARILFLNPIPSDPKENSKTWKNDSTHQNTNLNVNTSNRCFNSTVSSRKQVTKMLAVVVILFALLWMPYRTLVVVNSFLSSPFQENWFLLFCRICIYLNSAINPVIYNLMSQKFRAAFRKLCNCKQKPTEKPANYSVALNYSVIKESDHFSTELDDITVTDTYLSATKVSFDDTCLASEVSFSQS
How it was run: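 Human TRHR in HEK293 cells; inhibition of the intracellular calcium rise triggered by 1 nM TRH was followed by fluorescence over 3 min. Compounds were run at 15 concentrations, three replicates each.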

[20] = biological target: Thyrotropin-releasing hormone receptor (Homo sapiens) (UniProt P34981); experiment: qHTS assay to identify small molecule agonists of the thyrotropin-releasing hormone receptor (TRHR) signaling pathway (AID 1346891; calls by dose curve; also: series mostly up to about 58 µM)
How it was run: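 Screening of agonists relied on calcium signalling in HEK293 cells expressing human TRHR: dye loading 2 h at 37 °C preceded compound addition and a 3-min fluorescence time course.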

Measured: Potency

Cc1ccccc1C
not listed: [16] | [17] | [18] | [19] | [20]
inactive: all other assays above

Cc1ncc([N+](=O)[O-])n1CC(O)CCl (configuration not stated)
not listed: [2] | [15]
inactive: all other assays above

C[CH2][Ge]([Cl])([CH2]C)[CH2]C
not listed: [2] | [5] | [7]
inactive: all other assays above

CCOC(=O)OCC/C(SC(=O)OCC)=C(\C)N(C=O)Cc1cnc(C)nc1N
not listed: [2] | [19] | [20]
inactive: all other assays above

CCCCCCCCCCCCCCCCCCN(C)C
not listed: [2] | [15] | [19] | [20]
inactive: all other assays above

CC(C)CCCC(C)CC=O (configuration not stated)
not listed: [2] | [12] | [18] | [20]
inactive: all other assays above

CCCCCCCCCCCCCC(=O)OC
not listed: [2] | [18]
inactive: all other assays above
